# Records with an inconclusive call do not appear. A call without a number means that no potency is given here. Calls of active or inactive are those of the source. Calls come from the whole dose curve; as a rule, active = well fitted cell-killing curve with a large enough effect; inconclusive = small, poorly fitted or top-dose-only effect, or effect the other way; inactive = no such curve, though single readings can be large or run the other way.
# Test: Quantitative High-Throughput drug screen in 47 multiple myeloma cell lines against the NCATS MIPE library collection: ARD_JJKsccE7 cell viability assay (AID 1918929)
# Settings: ARD myeloma cell line viability, CellTiter-Glo, 48 h; series mostly up to 45.8 µM
# Summary of the method: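 Myeloma cells (500 per well) were exposed to MIPE 4.0 compounds by pin transfer and incubated 48 hours at 37C, 5% CO2. Viability was read as ATP by CellTiter-Glo luminescence, normalised to DMSO (100%) and media-only (0%) wells.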
# Potency is the fitted concentration of half-maximal effect.
row,SMILES,Potency
1,CO[C@H]1/C=C\O[C@@]2(C)Oc3c(C)c(O)c4c(O)c(c(C=NN5CCN(C6CCCC6)CC5)c(O)c4c3C2=O)NC(=O)C(C)=CC=C[C@H](C)[C@H](O)[C@@H](C)[C@@H](O)[C@@H](C)[C@H](OC(C)=O)[C@H]1C,1.05 µM (active)
2,CC(C)(CO)[C@@H](O)C(=O)NCCC(=O)O,inactive
3,CC1(C)[C@H]2CC[C@]3(C)[C@@H](C(=O)C=C4[C@@H]5C[C@@](C)(C(=O)O)CC[C@]5(C)CC[C@]43C)[C@@]2(C)CC[C@@H]1O,inactive
4,CCN(CC)CCCCNc1nc2cc(Cl)c(Cl)cc2nc1-c1ccc(-c2cccs2)s1,8.33 µM (active)
5,CN(C)CC[C@H](CSc1ccccc1)Nc1ccc(S(=O)(=O)NC(=O)c2ccc(N3CCN(Cc4ccccc4-c4ccc(Cl)cc4)CC3)cc2)cc1[N+](=O)[O-],8.33 µM (active)
6,COC(=O)Nc1ccc(-c2nc(N3CCOCC3)c3cnn(C4CCN(C(=O)OC)CC4)c3n2)cc1,0.526 µM (active)
7,CN[C@@H](C)[C@H]1[C@H](O)C[C@@]2(C)[C@@H]3CC[C@H]4C(C)(C)[C@@H](NC)CC[C@@]45C[C@@]35CC[C@]12C,inactive
8,O=C(CC12CC3CC(CC(C3)C1)C2)Nc1cccc2nc(NCCNCCO)ccc12,18.7 µM (active)
9,CC1=C(C(=O)Nc2cc3cn[nH]c3cc2F)C(c2ccc(C(F)(F)F)cc2)CC(=O)N1 (configuration not stated),inactive
10,CC(=O)NCCC(=O)N[C@@H](CCC(N)=O)C(=O)N[C@@H](CO)C(=O)N[C@@H](CCC(N)=O)C(=O)N[C@@H](CCC(N)=O)C(=O)N[C@H](C(=O)N[C@@H](Cc1ccccc1)C(=O)N[C@]1(C)CCCCCCC=CCCC[C@@](C)(C(=O)N[C@@H](CCC(N)=O)C(=O)N[C@@H](CC(N)=O)C(N)=O)NC(=O)[C@H](CC(C)C)NC(=O)[C@H](CC(C)C)NC(=O)[C@@H](CCCNC(=N)N)NC(=O)[C@H](Cc2c[nH]c3ccccc23)NC(=O)[C@H](CC(C)C)NC(=O)[C@H](CC(N)=O)NC1=O)[C@H](C)O,inactive
11,CS(=O)(=O)c1ccc(C2=C(c3ccccc3)C(=O)OC2)cc1,inactive
12,CCC(c1ccc(O)cc1)C(CC)c1ccc(O)cc1 (configuration not stated),inactive
13,CC(C)n1c(C=C[C@H](O)C[C@H](O)CC(=O)O)c(-c2ccc(F)cc2)c2ccccc21,9.35 µM (active)
14,CN1CC(=O)N2C(Cc3c([nH]c4ccccc34)[C@H]2c2ccc3c(c2)OCO3)C1=O (some centres not stated),inactive
15,CCCCC(C)(C)[C@H](O)C=C[C@H]1[C@H](O)CC(=O)[C@H]1CC=CCCCC(=O)O,inactive
16,Cc1nc2c([nH]1)CCN(C(=O)c1ccc(NC(=O)c3ccccc3-c3ccccc3)cc1)c1ccccc1-2,inactive
17,C[C@@H](N)c1ccc(C(=O)Nc2ccnc3[nH]ccc23)cc1,26.4 µM (active)
